Screening data as filed in PubChem.
An excerpt weighted towards active compounds, which were near 19% of everything screened.
TDP1 inh: blocks human tyrosyl-DNA phosphodiesterase 1. recombinant TDP1, AlphaScreen DNA substrate cleavage. 350,000 tested, 0.28% active. Potency, µM (top dose mostly 130 µM), for inactives: top-dose activity change, negative = inhibition, usual class: inhibitors. AID 485290. Q9NUW8; note: potency is the fitted concentration of half-maximal effect; % is set by controls: 0 for no effect and ±100 for the full control effect; nearly all actives have a fitted effect of over 40% in size
Target sequence (Q9NUW8 whole entry, looked up): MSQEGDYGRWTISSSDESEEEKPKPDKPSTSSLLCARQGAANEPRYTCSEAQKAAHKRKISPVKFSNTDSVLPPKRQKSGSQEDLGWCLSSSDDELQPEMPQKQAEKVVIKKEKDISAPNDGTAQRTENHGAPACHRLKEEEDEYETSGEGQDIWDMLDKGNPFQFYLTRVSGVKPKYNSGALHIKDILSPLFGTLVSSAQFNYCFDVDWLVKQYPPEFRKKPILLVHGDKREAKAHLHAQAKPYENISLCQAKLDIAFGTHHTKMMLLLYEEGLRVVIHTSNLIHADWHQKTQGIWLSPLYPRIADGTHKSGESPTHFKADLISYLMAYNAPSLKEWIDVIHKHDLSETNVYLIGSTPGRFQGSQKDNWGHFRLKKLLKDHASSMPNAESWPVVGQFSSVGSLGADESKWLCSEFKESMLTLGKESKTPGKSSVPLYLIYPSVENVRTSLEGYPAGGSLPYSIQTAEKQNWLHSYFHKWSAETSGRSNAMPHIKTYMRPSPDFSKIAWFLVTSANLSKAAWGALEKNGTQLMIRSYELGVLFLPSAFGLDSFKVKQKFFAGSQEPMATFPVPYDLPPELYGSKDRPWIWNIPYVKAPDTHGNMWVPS
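Compounds were preincubated with Tdp1 (1 nM final) for 15 min at room temperature before substrate (15 nM final) started a 5 min reaction; beads (10 ug/ml final) were then added for 10 min before AlphaScreen detection.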
TDP1 cell noCPT: qHTS for Inhibitors of human tyrosyl-DNA phosphodiesterase 1 (TDP1): qHTS in cells in absence of CPT; DT40 Tdp1-/- hTDP1 cells, no CPT, ATP luminescence, 48 h; 420,000 tested, 15% active; AID 686978, 2013; Potency, µM (titrated, usually from 46.2 µM), inactives show top-dose activity change, negative = growth inhibition, hits mostly inhibitors; note: potency is the fitted concentration of half-maximal effect; % is set by controls: 0 for no effect and ±100 for the full control effect; nearly all actives have a fitted effect of over 55% in size
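Chicken DT40 Tdp1-/- cells stably complemented with human TDP1 were seeded at 400 cells/well with DMSO in place of 20 nM camptothecin. After compound pinning, cells grew at least 48 hr at 37 °C; viability read by CellTiter-Glo luminescence.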
IL-1B inflam inh: inflammasome signaling inhibition, IL-1 beta readout. THP-1 LPS/ATP IL-1B secretion, AlphaLISA, 16 h; active compounds read low. activity change, % at 57.5 µM. 360,000 tested, 4.7% active; in the data active = activity change below about -50%; inconclusive = mostly about -30% to -49%; note: % is set by controls: 0 for no effect and ±100 for the full control effect
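Secreted IL-1B measured by AlphaLISA bead assay after 16 h compound exposure of THP-1 cells; compounds (final up to 57.5 uM) added 1 h before LPS (250 ng/mL) and ATP (1.25 mM) stimulation; lower signal means less secretion.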
TGFb inhibitor: TGF-b pathway inhibition | HepG2 CAGA-GFP TGF-b/SMAD3 reporter, GFP fluorescence, 18 h; TGF-beta stimulated, 500 pg/mL final | Potency, µM (titrated, usually from 46.1 µM), inactives show at the top dose activity, negative = inhibition, actives largely listed as inhibitors | 410,000 tested, 1.2% active | AID 588855; note: potency is the fitted concentration of half-maximal effect; % is set by controls: 0 for no effect and ±100 for the full control effect; nearly all actives have a fitted effect of over 65% in size
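Per well, imaged GFP fluorescence of HEPG2 CAGA-GFP cells gives the signal; cells get compound, then TGF-beta (500 pg/mL final), 18 h at 37 degrees C; %Activity versus -TGF-beta and +DMSO controls.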
HepG2 viability: kills HepG2 cells in TGF-b inhibitor counter-screen | HepG2 CAGA-GFP viability, ATP luminescence, 18 h | Potency, µM (highest dose often 46.1 µM), without a hit: top-dose activity change, negative = cytotoxicity, hits mostly cytotoxic | 410,000 tested, 0.76% active | AID 588856; note: potency is the fitted concentration of half-maximal effect
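HepG2 CAGA-GFP cells (1000/well, DMEM with 1% FBS) received compound, then TGF-beta at 500 pg/mL final, and were incubated 18 hours at 37 degrees C. Viability was read by CellTiter-Glo luminescence. Media-only wells were set as complete cell-killing and DMSO as no toxicity.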
TDP1 cell CPT: DT40-hTDP1 cell growth loss with CPT | AID 686979 | Potency, µM (titrated, usually from 46.2 µM), inactives show top-dose activity change, negative = growth inhibition, hits mostly inhibitors | 420,000 tested, 12% active | chicken DT40 Tdp1-/-;hTDP1 cells + 20 nM CPT, ATP luminescence, 48 h; note: potency is the fitted concentration of half-maximal effect; % is set by controls: 0 for no effect and ±100 for the full control effect; nearly all actives have a fitted effect of over 55% in size
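Chicken DT40 Tdp1-/- cells complemented with human TDP1, 400 cells/well, exposed to compounds plus 20 nM camptothecin for at least 48 h at 37 C; viability read as ATP content by CellTiter-Glo luminescence.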
Numbers without * were called inactive; ? = inconclusive; · = no result shown; [ ] = another dose, or the depositor's remark. Unless noted, calls come from the whole dose curve; as a rule, active = well fitted curve in the direction sought with a large enough effect; inconclusive = small, poorly fitted or top-dose-only effect, or another doubt; inactive = no such curve, though single readings can be large; an effect the other way counts as inactive or inconclusive.

SMILES	TDP1 inh	TDP1 cell noCPT	IL-1B inflam inh	TGFb inhibitor	HepG2 viability	TDP1 cell CPT
C=CCn1c(SCC(C)=O)nc2scc(-c3ccco3)c2c1=O	8%[0.0935 µM]	13µM*	-5	-1%	-11%	?
O=c1c(-c2cc(-c3ccccc3)nc3c2COc2ccc(Cl)cc2-3)coc2ccccc12	-2%	-8%	·	0%	-32%	1%
CCOc1cccc(C(=O)NC(=S)Nc2ccccc2)c1	3%	?	14	0%	-25%	?
O=C(c1ccccc1)N1CCCCC1	·	1%	16	16%	2%	-5%
CCS(=O)(=O)c1nc(S(=O)(=O)c2ccc(C)cc2)c(NCc2ccccc2Cl)s1	3%	10µM*	·	-26%	-15%	16µM*
Cc1ccsc1C(=O)N(Cc1cc2ccc(F)cc2nc1N1CCC(O)CC1)CC1CCCO1 (centres undefined)	·	-5%	·	·	·	9%[9.04 µM]
CN(C)CC(CCC(CN(C)C)C(O)(c1ccccc1)c1ccccc1)C(O)(c1ccccc1)c1ccccc1 (centres undefined)	·	18µM*	-85*	-2%	-19%	23µM*
O=[N+]([O-])c1cc(/C=N/N/C(=N/c2ccccn2)c2ccccn2)ccc1O	8%	4.6µM*	111	?	-39%	3.3µM*
CSCCC(NS(=O)(=O)c1ccc2c(c1)oc(=O)n2C)C(=O)N1CCN(c2cc(C)ccc2C)CC1 (centres undefined)	4%	23µM*	·	-2%	-6%	?
Cc1ccccc1Nc1nnc(SCC2CCCCO2)s1 (centres undefined)	3%	18µM*	?	11%	-9%	?
CCCCNC(=O)C1(C)CCN1Cc1ccc(C(=O)OCC)cc1 (centres undefined)	·	?	42	15%	-1%	?
CCOC(=O)c1cc(CC)sc1NC(=O)C(c1ccccc1)c1ccccc1	-10%	?	-1	11%	-3%	?
Cn1nnnc1SCCNCc1ccccc1OCc1ccc(Cl)cc1	1%	16µM*	-89*	?	-37%	?
O=C(O)c1cc(-c2ccc(/C=N/NC(=S)Nc3ccccc3)o2)ccc1Cl	·	-18%	30	-10%	-12%	-5%
CC(=O)c1cc2c(cc1N/C(=N/S(=O)(=O)c1ccc(Cl)cc1)c1ccc(F)cc1)OCO2	-2%	-4%	·	2%	2%	-4%
CCCCCCC1CCC(C(=O)NC(C(=O)O)C(C)C)CC1 (centres undefined)	-3%	-29%	·	8%	-6%	-29%
O=C(CN(Cc1ccco1)C(=O)CNS(=O)(=O)c1ccc(F)cc1)NCc1ccco1	·	-6%	17	1%	6%	0%
Cc1ccc(CNC(=O)c2c(-c3cccc(Br)c3)noc2C)o1	3%	-13%	·	1%	-2%	?
COc1ccc(N2CCN(Cc3cc4c(cc3Br)OCCO4)CC2)cc1	5%[0.0935 µM]	?	-68*	0%	-42%	?
COC(=O)C[C@H]1c2ccccc2C2=C(C[C@@H](C)[C@H]3C(=O)NC(=O)[C@@H]23)N1C(=O)OC	-10%[12.3 µM]	·	·	·	·	·
Cc1c(Cl)cccc1NC(=O)CN(C1CCCCC1)S(C)(=O)=O	0%	-12%	-25	-14%	-43%	?
O=c1c2ccccc2nc2n1CC/C2=C/N1CCN(c2cccc(C(F)(F)F)c2)CC1	-3%	?	19	25%	-14%	18µM*
Nc1c(C(=O)NCc2ccco2)sc2nc3c(cc12)C(=O)CCC3	2%	?	-4	-1%	-1%	-29%
C=CCn1c(SCC(=O)N2CCOCC2)nc2sc3c(c2c1=O)CCCC3	0%	18µM*	-77*	-10%	-56%	?
COc1ccc(NC(=O)c2cc(-c3ccccc3Cl)on2)cc1OC	·	-3%	-28	0%	3%	-5%
SMILES	TDP1 inh	TDP1 cell noCPT	IL-1B inflam inh	TGFb inhibitor	HepG2 viability	TDP1 cell CPT
CCNc1ncc2nc(-c3ccccc3)c(=O)n(-c3ccc(OC)cc3)c2n1	·	0.52µM*	·	·	·	7.3µM*
COc1ccc(-c2cc(C(=O)N3CC(C)CC(C)C3)c3ccccc3n2)cc1 (centres undefined)	2%	21µM*	?	?	-4%	?
O=S1(=O)CCO[C@H]2Cc3ccccc3[C@H]2N1Cc1ccccc1Br	·	23µM*	-1	?	13%	?
O=C1[C@@H]2[C@@H](CN3CN(c4ccccc4)N=C(c4ccccc4)[C@@]23c2ccccc2)C(=O)N1c1ccccc1	·	13µM*	0	-16%	-44%	5.8µM*
COc1ccc(CN2CCC(CO)(CCOc3ccccc3)CC2)cc1C	-3%	?	-72*	-4%	12%	?
Cc1ccc(NC(=O)CCC(=O)N/N=C/c2cc([N+](=O)[O-])ccc2O)cc1	7%	?	65	-9%	3%	?
Cc1ccnc(NC(=O)c2ccc(NS(=O)(=O)/C=C/c3ccccc3)cc2)c1	0%[0.505 µM]	-9%	-12	?	-9%	-2%
COc1ccc(CN2CCOc3ccc(CN4CCC(Oc5cccnc5)CC4)cc3C2)cc1C	·	?	·	·	·	-10%[9.04 µM]
CC(C)CC1Nc2ncnc(N3CCN(c4ccccc4)CC3)c2N(Cc2ccc(Cl)cc2)C1=O (centres undefined)	4%	18µM*	-30	3%	-4%	?
Cc1nc(N2CCNCC2)c2c3c(sc2n1)CCCC3	·	?	-7	8%	6%	?
CN(C)C(=O)CNc1ccn2nc(-c3cccc(OCCN4CCOCC4)c3)cc2n1	·	-27%	-1	4%	1%	11%
COC(=O)N1CCC[C@@]2(CCN(C(=O)Nc3cccc(C#N)c3)C2)C1	·	0.046µM*	·	·	·	?
O=C(O)Cn1c(SCCOc2ccc(Cl)cc2)nc2ccccc21	7%	-10%	-15	4%	-31%	3%
Cc1cccc(N2CCN(C(=O)c3ccc(NC(=O)c4nsc5ccccc45)cc3)CC2)c1C	5%	?	·	-2%	-24%	?
